Laboratory results reported in PubChem BioAssay (NCI).
Several values for one entry are separate records, joined by “and”; a condition that tells them apart may be missing. Equal entries are not always repeated. About 79,000 compounds went through this panel and 15% of them were active in at least one assay; those are over-represented in the sample as a whole. A number with no mark means an inactive call. Activity calls are given as the source filed them. Rule as the data show it: active = growth inhibition above about 70%; inactive = the rest.

Assay: NCI Yeast Anticancer Drug Screen. Data for the sgs1 mgt1 strain (AID 161);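 also: 0% = growth of cultures given vehicle only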
Details: S. cerevisiae sgs1 mgt1 strain, stronger effect = higher value
Protocol: Growth inhibition of yeast strains with defined genetic alterations is measured as a screen for potential anti-cancer activity. Selected strains with alterations in DNA damage repair or cell cycle control were exposed to compounds and growth inhibition was measured relative to vehicle treated controls. The strain used in this assay is sgs1 mgt1

[1] = at 5.0 µM (retest, dose inferred, filed as 0.5)
[2] = at 50.0 µM (retest, dose inferred, filed as 5.0)

Row | Structure (SMILES) | growth inhibition [1] [%] | growth inhibition [2] | growth inhibition (at 50.0 µM)
1 | Cc1cc(C(=C2C=CC(=Nc3ccccc3)C=C2)c2ccc(Nc3ccccc3)cc2)ccc1N | -5 | 79% (active) | 65.3%
2 | COc1c(C)c2c(c(O)c1C/C=C(\C)CCC(=O)O)C(=O)OC2 | 30 | 90% (active) | 92.2% (active)
3 | O=C(/C=C/c1ccccc1)c1ccccc1O | 4 | 55% | 46%
4 | O=C(OC12CC3CC(CC(C3)C1)C2)c1ccc(NCc2cc(O)ccc2O)cc1 | 39 | 95% (active) | 90.8% (active)
5 | Cc1cc(=O)oc2cc(O)cc(O)c12 | -11 | -4% | -8.8%
6 | Cc1ccc(/C=N/Nc2cc(C)c3cccc(C)c3n2)s1 | 3 | 93% (active) | 92% (active)
7 | O=C1C=C(Cl)C(=O)c2ccccc21 | 30 | 99% (active) | 99.3% (active)
8 | COc1cc(NC(=O)C2=C(C)NC(C)=C(C(=O)Nc3cc(OC)c(Cl)cc3OC)C2c2cccc([N+](=O)[O-])c2)c(OC)cc1Cl | 6 | 95% (active) | 96.9% (active)
9 | O=C1C=CC(=O)c2c(O)c(CO)c(CO)c(O)c21 | 28 | 94% (active) | 51%
10 | O=C(c1ccccc1)C(O)C(Br)(CBr)c1ccccc1 (configuration not stated) | 4 | 98% (active) | 97.3% (active)
11 | CCCCC(=O)c1ccc([N+](=O)[O-])o1 | 26 | 100% (active) | 
12 | CCCC(=O)c1ccc([N+](=O)[O-])o1 | 15 | 99% (active) | 
13 | COc1cccc2c1C(=O)c1c(O)c3c(c(O)c1C2=O)C[C@@](O)(C(=O)CO)C[C@@H]3OC1CC(OC(C)=O)C(OC(C)=O)C(C)O1 (some centres not stated) | 37 | 99% (active) | 90% (active)
14 | CC(C)c1ccc(C(=O)O)cc1 |  |  | 9.55% and 13.2%
15 | O=C(O)c1cc(N=Nc2ccc([N+](=O)[O-])cc2)ccc1O |  |  | -13.7% and 12.2%
16 | Nc1cc2ccc(S(=O)(=O)O)cc2cc1S(=O)(=O)O |  |  | 17.6% and -1.75%
17 | O=CNc1ccc(C(F)(F)F)cc1 |  |  | -3.3% and 6.35%
18 | Cc1ccc(S(=O)(=O)NN)cc1 |  |  | -3.6% and 5.7%
